# Results as given in article PMC11006913.
# Residue numbers refer to the chain shown, from its start.
# Biological target: T1, SIX6 (Homo sapiens, UniProt O95475 114-200, H141N)
# T1 sequence: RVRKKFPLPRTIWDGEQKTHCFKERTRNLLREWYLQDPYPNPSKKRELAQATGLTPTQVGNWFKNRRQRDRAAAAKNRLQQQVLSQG
# Test: PBM; 200 nM protein, PBS
# Settings: dsDNA, one strand shown
row,Sequence,binding signal
1,CAAGGCCC,"8.89 upbm affinity estimate (log intensity, higher = more binding, comparable within an allelic series)"

# Biological target: T2, SIX6 (Homo sapiens, UniProt O95475 114-200, T165P)
# T2 sequence: T1 sequence with N28H, T52P
# Test: PBM; 200 nM protein, PBS
# Settings: dsDNA, one strand shown
row,Sequence,binding signal
1,ATGATATG,"9.99 upbm affinity estimate (log intensity, higher = more binding, comparable within an allelic series)"
2,GGCGGAAC,"8.99 upbm affinity estimate (log intensity, higher = more binding, comparable within an allelic series)"
3,AATGATAC,"10.1 upbm affinity estimate (log intensity, higher = more binding, comparable within an allelic series)"
4,GCGCGCCC,"8.94 upbm affinity estimate (log intensity, higher = more binding, comparable within an allelic series)"
5,GCTTGGCC,"8.86 upbm affinity estimate (log intensity, higher = more binding, comparable within an allelic series)"
6,CAAGGCCC,"8.97 upbm affinity estimate (log intensity, higher = more binding, comparable within an allelic series)"

# Biological target: T3, VENTX (Homo sapiens, UniProt O95231 78-163, Y115F)
# T3 sequence: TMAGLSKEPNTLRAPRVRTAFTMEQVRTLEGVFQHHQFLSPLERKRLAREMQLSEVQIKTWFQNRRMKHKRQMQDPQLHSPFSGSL
# Test: PBM; 200 nM protein, PBS
# Settings: dsDNA, one strand shown
row,Sequence,binding signal
1,CCCCCTGC,"8.11 upbm affinity estimate (log intensity, higher = more binding, comparable within an allelic series)"
2,GCCGCAGC,"8.14 upbm affinity estimate (log intensity, higher = more binding, comparable within an allelic series)"
3,GGCGGAAC,"8.15 upbm affinity estimate (log intensity, higher = more binding, comparable within an allelic series)"
4,CACGGGGG,"7.86 upbm affinity estimate (log intensity, higher = more binding, comparable within an allelic series)"
5,AATGATAC,"9.98 upbm affinity estimate (log intensity, higher = more binding, comparable within an allelic series)"
6,GCGCGCCC,"8.22 upbm affinity estimate (log intensity, higher = more binding, comparable within an allelic series)"
7,CCGGGAGG,"8.13 upbm affinity estimate (log intensity, higher = more binding, comparable within an allelic series)"
8,CCCCATGC,"8.2 upbm affinity estimate (log intensity, higher = more binding, comparable within an allelic series)"
9,GGCACCAC,"8.09 upbm affinity estimate (log intensity, higher = more binding, comparable within an allelic series)"
10,CGGAGGGA,"8.17 upbm affinity estimate (log intensity, higher = more binding, comparable within an allelic series)"
11,AGAGGGGC,"8.07 upbm affinity estimate (log intensity, higher = more binding, comparable within an allelic series)"
12,GGGGTACC,"7.99 upbm affinity estimate (log intensity, higher = more binding, comparable within an allelic series)"
13,GCCATTAA,"11.6 upbm affinity estimate (log intensity, higher = more binding, comparable within an allelic series)"
14,CTGGGACC,"8.06 upbm affinity estimate (log intensity, higher = more binding, comparable within an allelic series)"
15,CCGTCCGC,"7.93 upbm affinity estimate (log intensity, higher = more binding, comparable within an allelic series)"
16,CCCGGACG,"8.04 upbm affinity estimate (log intensity, higher = more binding, comparable within an allelic series)"

row,Sequence,binding signal
1,CGAGCGAC,"8.14 upbm affinity estimate (log intensity, higher = more binding, comparable within an allelic series)"
2,CCCCTCCC,"8.02 upbm affinity estimate (log intensity, higher = more binding, comparable within an allelic series)"
3,GCTTGGCC,"7.9 upbm affinity estimate (log intensity, higher = more binding, comparable within an allelic series)"
4,GGGAGGAC,"8.28 upbm affinity estimate (log intensity, higher = more binding, comparable within an allelic series)"
5,CCCCTCGG,"8.04 upbm affinity estimate (log intensity, higher = more binding, comparable within an allelic series)"
6,AGTTAATG,"11.4 upbm affinity estimate (log intensity, higher = more binding, comparable within an allelic series)"
7,GCCAGGGC,"7.85 upbm affinity estimate (log intensity, higher = more binding, comparable within an allelic series)"
8,CGGGCACG,"8.07 upbm affinity estimate (log intensity, higher = more binding, comparable within an allelic series)"
9,GACCCAGC,"8.12 upbm affinity estimate (log intensity, higher = more binding, comparable within an allelic series)"
10,CCAGGGCC,"8.19 upbm affinity estimate (log intensity, higher = more binding, comparable within an allelic series)"
11,CCCCCTGA,"7.94 upbm affinity estimate (log intensity, higher = more binding, comparable within an allelic series)"
12,CTCCCGAG,"8.07 upbm affinity estimate (log intensity, higher = more binding, comparable within an allelic series)"
13,CCATTAAC,"11.7 upbm affinity estimate (log intensity, higher = more binding, comparable within an allelic series)"
14,CCCTTCCG,"8.15 upbm affinity estimate (log intensity, higher = more binding, comparable within an allelic series)"
15,CAAGGCCC,"7.82 upbm affinity estimate (log intensity, higher = more binding, comparable within an allelic series)"

# Biological target: T4, SIX6 (Homo sapiens, UniProt O95475 114-200, L167M)
# T4 sequence: T1 sequence with N28H, L54M
# Test: PBM; 200 nM protein, PBS
# Settings: dsDNA, one strand shown
row,Sequence,binding signal
1,ATGATATG,"10.7 upbm affinity estimate (log intensity, higher = more binding, comparable within an allelic series)"
2,GGCGGAAC,"8.81 upbm affinity estimate (log intensity, higher = more binding, comparable within an allelic series)"
3,AATGATAC,"11 upbm affinity estimate (log intensity, higher = more binding, comparable within an allelic series)"
4,GCGCGCCC,"8.76 upbm affinity estimate (log intensity, higher = more binding, comparable within an allelic series)"
5,GCTTGGCC,"8.89 upbm affinity estimate (log intensity, higher = more binding, comparable within an allelic series)"
6,CAAGGCCC,"8.85 upbm affinity estimate (log intensity, higher = more binding, comparable within an allelic series)"

# Biological target: T5, SIX6 (Homo sapiens, UniProt O95475 114-200, L143M)
# T5 sequence: T1 sequence with N28H, L30M
# Test: PBM; 200 nM protein, PBS
# Settings: dsDNA, one strand shown
row,Sequence,binding signal
1,ATGATATG,"11.1 upbm affinity estimate (log intensity, higher = more binding, comparable within an allelic series)"
2,GGCGGAAC,"8.85 upbm affinity estimate (log intensity, higher = more binding, comparable within an allelic series)"
3,AATGATAC,"11.3 upbm affinity estimate (log intensity, higher = more binding, comparable within an allelic series)"
4,GCGCGCCC,"8.75 upbm affinity estimate (log intensity, higher = more binding, comparable within an allelic series)"
5,GCTTGGCC,"8.89 upbm affinity estimate (log intensity, higher = more binding, comparable within an allelic series)"
6,CAAGGCCC,"8.93 upbm affinity estimate (log intensity, higher = more binding, comparable within an allelic series)"

# Biological target: T6, SIX6 (Homo sapiens, UniProt O95475 114-200, L143I)
# T6 sequence: T1 sequence with N28H, L30I
# Test: PBM; 200 nM protein, PBS
# Settings: dsDNA, one strand shown
row,Sequence,binding signal
1,ATGATATG,"10.5 upbm affinity estimate (log intensity, higher = more binding, comparable within an allelic series)"
2,GGCGGAAC,"8.84 upbm affinity estimate (log intensity, higher = more binding, comparable within an allelic series)"
3,AATGATAC,"10.6 upbm affinity estimate (log intensity, higher = more binding, comparable within an allelic series)"
4,GCGCGCCC,"8.78 upbm affinity estimate (log intensity, higher = more binding, comparable within an allelic series)"
5,GCTTGGCC,"8.86 upbm affinity estimate (log intensity, higher = more binding, comparable within an allelic series)"
6,CAAGGCCC,"8.82 upbm affinity estimate (log intensity, higher = more binding, comparable within an allelic series)"

# Biological target: HOXB6 (Homo sapiens, UniProt P17509 132-218, K202E)
# Test: PBM; 200 nM protein, PBS
# Settings: dsDNA, one strand shown
# Chain of HOXB6 (P17509 132-218 K202E): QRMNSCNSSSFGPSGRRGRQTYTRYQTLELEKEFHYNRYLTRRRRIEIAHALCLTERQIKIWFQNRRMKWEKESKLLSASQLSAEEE
row,Sequence,binding signal
1,GGGGTACC,"9.07 upbm affinity estimate (log intensity, higher = more binding, comparable within an allelic series)"
2,GCCATTAA,"10 upbm affinity estimate (log intensity, higher = more binding, comparable within an allelic series)"
3,CCCCTCGG,"8.78 upbm affinity estimate (log intensity, higher = more binding, comparable within an allelic series)"
4,AGTTAATG,"9.94 upbm affinity estimate (log intensity, higher = more binding, comparable within an allelic series)"
5,CCATTAAC,"10.1 upbm affinity estimate (log intensity, higher = more binding, comparable within an allelic series)"

# Biological target: T7, SIX6 (Homo sapiens, UniProt O95475 114-200, T165G)
# T7 sequence: T1 sequence with N28H, T52G
# Test: PBM; 200 nM protein, PBS
# Settings: dsDNA, one strand shown
row,Sequence,binding signal
1,ATGATATG,"11.4 upbm affinity estimate (log intensity, higher = more binding, comparable within an allelic series)"
2,GGCGGAAC,"8.85 upbm affinity estimate (log intensity, higher = more binding, comparable within an allelic series)"
3,AATGATAC,"11.5 upbm affinity estimate (log intensity, higher = more binding, comparable within an allelic series)"
4,GCGCGCCC,"8.82 upbm affinity estimate (log intensity, higher = more binding, comparable within an allelic series)"
5,GCTTGGCC,"8.99 upbm affinity estimate (log intensity, higher = more binding, comparable within an allelic series)"
6,CAAGGCCC,"8.95 upbm affinity estimate (log intensity, higher = more binding, comparable within an allelic series)"

# Biological target: HOXA2 (Homo sapiens, UniProt O43364 129-215, R185T)
# Test: PBM; 200 nM protein, PBS
# Settings: dsDNA, one strand shown
# Chain of HOXA2 (O43364 129-215 R185T): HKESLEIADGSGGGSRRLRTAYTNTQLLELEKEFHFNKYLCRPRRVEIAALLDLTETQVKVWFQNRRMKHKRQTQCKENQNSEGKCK
row,Sequence,binding signal
1,CACGGGGG,"7.01 upbm affinity estimate (log intensity, higher = more binding, comparable within an allelic series)"
2,CCCCTCGG,"7.19 upbm affinity estimate (log intensity, higher = more binding, comparable within an allelic series)"
3,GCCAGGGC,"6.87 upbm affinity estimate (log intensity, higher = more binding, comparable within an allelic series)"
4,CCATTAAC,"12.1 upbm affinity estimate (log intensity, higher = more binding, comparable within an allelic series)"

# Biological target: HOXA4 (Homo sapiens, UniProt Q00056 201-287, R217L)
# Test: PBM; 200 nM protein, PBS
# Settings: dsDNA, one strand shown
# Chain of HOXA4 (Q00056 201-287 R217L): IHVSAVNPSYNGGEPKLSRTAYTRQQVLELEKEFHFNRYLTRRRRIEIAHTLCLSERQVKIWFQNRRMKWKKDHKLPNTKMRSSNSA
row,Sequence,binding signal
1,CCCCCTGC,"9.45 upbm affinity estimate (log intensity, higher = more binding, comparable within an allelic series)"
2,CGGAGGGA,"9.72 upbm affinity estimate (log intensity, higher = more binding, comparable within an allelic series)"
3,GGGAGGAC,"9.91 upbm affinity estimate (log intensity, higher = more binding, comparable within an allelic series)"
4,GCCAGGGC,"9.77 upbm affinity estimate (log intensity, higher = more binding, comparable within an allelic series)"
5,CCAGGGCC,"9.71 upbm affinity estimate (log intensity, higher = more binding, comparable within an allelic series)"
6,CCATTAAC,"12 upbm affinity estimate (log intensity, higher = more binding, comparable within an allelic series)"
7,CCCTTCCG,"9.96 upbm affinity estimate (log intensity, higher = more binding, comparable within an allelic series)"

# Biological target: HOXB9 (Homo sapiens, UniProt P17482 171-250)
# Test: PBM; 200 nM protein, PBS
# Settings: dsDNA, one strand shown
# Chain of HOXB9 (P17482 171-250): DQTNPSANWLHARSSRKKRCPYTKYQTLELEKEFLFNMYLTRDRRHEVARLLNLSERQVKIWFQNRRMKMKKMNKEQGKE
row,Sequence,binding signal
1,GCCGCAGC,"8.33 upbm affinity estimate (log intensity, higher = more binding, comparable within an allelic series)"
2,CACGGGGG,"8.3 upbm affinity estimate (log intensity, higher = more binding, comparable within an allelic series)"
3,GCGCGCCC,"8.66 upbm affinity estimate (log intensity, higher = more binding, comparable within an allelic series)"
4,AGAGGGGC,"8.46 upbm affinity estimate (log intensity, higher = more binding, comparable within an allelic series)"
5,GCCATTAA,"12.2 upbm affinity estimate (log intensity, higher = more binding, comparable within an allelic series)"
6,CCCGGACG,"8.49 upbm affinity estimate (log intensity, higher = more binding, comparable within an allelic series)"
7,CGAGCGAC,"8.38 upbm affinity estimate (log intensity, higher = more binding, comparable within an allelic series)"
8,GACCCAGC,"8.47 upbm affinity estimate (log intensity, higher = more binding, comparable within an allelic series)"
9,CTCCCGAG,"8.42 upbm affinity estimate (log intensity, higher = more binding, comparable within an allelic series)"
10,CCATTAAC,"11.7 upbm affinity estimate (log intensity, higher = more binding, comparable within an allelic series)"
